# From PubChem
# HT1080-NT tox: qHTS for induction of synthetic lethality in tumor cells producing 2HG: qHTS for the HT-1080-NT fibrosarcoma cell line | HT-1080-NT fibrosarcoma viability, CellTiter-Glo ATP luminescence, 48 h | Potency, µM (series often up to 46.1 µM), for inactives: at the highest dose activity, negative = less viability, most hits filed as cytotoxic | 360,000 compounds, 1.6% hits | AID 686970, 2013;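 also: NT is the 2HG producing partner of a matched IDH1 knockdown line; 0% = DMSO-treated cells and -100% = media-only wells without cells; nearly all actives have a fitted effect of over 55% in size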
#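 HT-1080-NT; 750 cells/well; 5% FBS RPMI; 48 h compound, 37 degrees C; CellTiter-Glo luminescence; curve fitting and curve-class assignment.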
# HT1080 IDH1KD tx: qHTS for induction of synthetic lethality in tumor cells producing 2HG: qHTS for the HT-1080-IDH1KD cell line; HT-1080 IDH1 knockdown viability, ATP luminescence, 48 h; Potency, µM (titrated, usually from 46.1 µM), inactives show at the highest dose activity, negative = toxicity, actives largely listed as cytotoxic; 360,000 compounds, 2% hits; AID 686971, 2013;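 also: 0% = DMSO wells and -100% = cell-free medium wells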
#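 Viability of IDH1-knockdown HT-1080 fibrosarcoma cells was assessed by CellTiter-Glo after 48 h at 37 °C with titrated compound; concentration-effect curves were classified by fit quality and response size.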
# TDP1 cell noCPT: qHTS for Inhibitors of human tyrosyl-DNA phosphodiesterase 1 (TDP1): qHTS in cells in absence of CPT; DT40 Tdp1-/- hTDP1 cells, no CPT, ATP luminescence, 48 h; 420,000 compounds, 15% hits; Potency, µM (titrated, usually from 46.2 µM), inactives show at the highest dose activity change, negative = growth inhibition, most hits filed as inhibitors; AID 686978, 2013; also: nearly all actives have a fitted effect of over 55% in size
#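 Camptothecin absent (DMSO only). Human TDP1-complemented DT40 knockout cells, 400 cells/well, 37 °C for minimum 48 hr; ATP measured via CellTiter-Glo, 30 min dark incubation, luminescence.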
# DT40 TDP1 CPT: qHTS for Inhibitors of human tyrosyl-DNA phosphodiesterase 1 (TDP1): qHTS in cells in presence of CPT. 420,000 compounds, 12% hits. AID 686979, 2013. Potency, µM (series often up to 46.2 µM), without a hit: top-dose activity change, negative = growth inhibition, most hits filed as inhibitors. chicken DT40 Tdp1-/-;hTDP1 cells + 20 nM CPT, ATP luminescence, 48 h; also: nearly all actives have a fitted effect of over 55% in size
#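 Cell growth measured by CellTiter-Glo luminescence after a minimum 48 h, 37 C compound exposure with 20 nM CPT in Tdp1-knockout DT40 cells stably expressing hTDP1, seeded 400/well; qHTS titration format.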
# KB-3-1 cytotox: qHTS assay for MDR1-selective chemotherapeutics: Primary screen using the parental adenocarcinoma cell KB-3-1 | KB-3-1 viability, CellTiter-Glo ATP luminescence, 72 h | Potency, µM (top dose mostly 46.1 µM), usual class: cytotoxic | 400,000 compounds, 1.4% hits | AID 1347075, 2019; also: nearly all actives have a fitted effect of over 60% in size
#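 Cytotoxicity measured as CellTiter-Glo luminescence after 72 h at 37 C. Compound titrations were pinned onto drug-naive KB-3-1 parental adenocarcinoma cells grown in DMEM with 10% FBS, and normalized data fitted to concentration-response curves.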
# KB-V1 cytotox: qHTS assay for MDR1-selective chemotherapeutics: Primary screen using the drug-selected MDR subline cells KB-V1. 400,000 compounds, 3.4% hits. Potency, µM (highest dose often 46.1 µM), most hits filed as cytotoxic. KB-V1 MDR cells viability, CellTiter-Glo, 72 h; also: nearly all actives have a fitted effect of over 60% in size
#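 Compound-treated KB-V1 multidrug-resistant cells, 72 h, 37 degrees C; viability by CellTiter-Glo. Fitted qHTS curves give the values.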
# * = called active by the depositor; i = inactive; ? = inconclusive; · = no result shown; ! = a repeat was not active; [ ] = remark or other dose. Sampled rows, rich in hits. Any-hit rate of the full collection: about 19%. Calls follow the shape of the dose curve; as a rule, active = well fitted curve in the direction sought with a large enough effect; inconclusive = small, poorly fitted or top-dose-only effect, or another doubt; inactive = no such curve, though single readings can be large; an effect the other way counts as inactive or inconclusive. Unless noted, % is scaled to controls: 0 for no effect and ±100 for the full control effect; potency is read from the fitted curve at half-maximal effect.
SMILES,HT1080-NT tox,HT1080 IDH1KD tx,TDP1 cell noCPT,DT40 TDP1 CPT,KB-3-1 cytotox,KB-V1 cytotox
COc1ccc(OCC(=O)N2CCN(Cc3ccc4c(c3)OCO4)CC2)cc1,-4%,-3%,12%,-27%,i,i
CC(=O)N1CC2CC(C1)c1cccc(=O)n1C2 (stereo unspecified),·,·,-2%,14%,·,·
COc1ccc(-n2cnc3cc(C(=O)N4CCC5(CC4)OCCO5)ccc32)cc1,?,16µM*,2.6µM*,8.2µM*,15µM*,?
CCNC(C)Cc1cccc(C(F)(F)F)c1 (stereo unspecified),·,·,-15%,2%,·,·
CCCNC(=O)N1[C@H]2CC[C@@H]1C(C(=O)OC)=C(c1cc3ccccc3o1)C2,-1%,9%,16µM*,16µM*,i,i
CCc1ccccc1NC(=O)C1CCCN(c2ncnc3onc(C)c23)C1 (stereo unspecified),·,·,9.2µM*,18µM*,i,i
O=C1C[C@@H]2OCC=C3CN4CC[C@]56c7ccccc7N1[C@H]5[C@H]2[C@H]3C[C@H]46,·,·,-18%,·,·,·
CCCNC(=O)c1c(N)n(CC2CCCO2)c2nc3ccccc3nc12 (stereo unspecified),-16%,-22%,21µM*,?,i,?
O=C(Nc1ccccc1)N1CC2(CCN(C(=O)Oc3ccccc3)CC2)C1,·,·,-11%,-16%,·,·
COc1cccc(-n2c(O)c(C=NCCN3CCNCC3)c(=O)[nH]c2=S)c1,7%,19%,-6%,15%,i,i
Cc1c(C(=O)N2CCC(Cc3ccccc3)CC2)sc2ncnc(N3CCC(C)CC3)c12,14%,9%,?,21µM*,i,i
CCN(CC)C(=O)[C@@H]1C=C2c3cccc4[nH]cc(c34)C[C@H]2N(C)C1,·,·,40µM*,40µM*,·,·
Cc1ccc(S(=O)(=O)N(C)C[C@H]2Oc3c(NC(=O)Nc4cccc5ccccc45)cccc3C(=O)N([C@@H](C)CO)C[C@@H]2C)cc1,-24%,?,?,16µM*,?,i
Cc1ccc(-n2nc3c(=O)n(CC(=O)NCC(C)c4ccccc4)nc(C)c3c2C)cc1 (stereo unspecified),·,·,?,21µM*,i,i
COC(=O)C1=C(c2ccccc2OCc2ccccc2)C[C@@H]2CC[C@H]1N2C(=O)NCCCOC(C)C,0%,-8%,?,16µM*,i,i
CC(=Nc1ccc2c(c1)CCC2)c1c(O)n(-c2ccccc2)c(=O)[nH]c1=O,14%,22%,-2%,8%,i,i
O=S(=O)(c1ccccc1)N1CC1c1ccccc1 (stereo unspecified),-4%,8%,-28%,-14%,i,i
CCCC[N+]12CCC(CC1)C(=C(c1ccccc1)c1ccccc1)C2,0%,-2%,4.1µM*,4.6µM*,i,i
O=c1[nH]c(=S)[nH]c(O)c1CN1CCCCC1,2%,7%,5%,-4%,i,i
COC(=O)C1=C(c2cc3ccccc3o2)C[C@@H]2CC[C@H]1N2C(=O)N1CCCC1,4%,0%,16µM*,?,?,i
CC(=NCc1ccc2c(c1)OCO2)c1c(O)n(-c2ccccc2)c(=O)[nH]c1=O,-2%,?,8%,0%,?,i
CCOC(=O)c1c(C)[nH]c(C(=O)C(Cc2ccccc2)N(C)C)c1C (stereo unspecified),0%,-2%,?,?,i,?
